Measurements as given in PubChem BioAssay (NCI).
This is part of a sample that, as a whole, favours compounds with a hit. Of some 83,000 tested, about 20% had one in any assay.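 Cell lines were cultured in 96-well plates, exposed to a single compound concentration, and assessed for percent growth 48 hours later.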 The source made the active and inactive calls. Rule for the calls: active = growth percent below 10; inactive = the rest.

Columns and labels:
Test in all cases: NCI-60 one-dose screen, 48 h (100 = growth as untreated, 0 = no growth, -100 = all killed)
Conditions in all cases: 10 µM unless noted
SK-MEL-2 melanoma = tested on: SK-MEL-2 melanoma
EKVX NSCLC = tested on: EKVX NSCLC
SN12C renal = tested on: SN12C renal
UO-31 renal = tested on: UO-31 renal
TK-10 renal = tested on: TK-10 renal
ACHN renal = tested on: ACHN renal
CAKI-1 renal = tested on: CAKI-1 renal
A498 renal = tested on: A498 renal
CCRF-CEM leukemia = tested on: CCRF-CEM leukemia
MOLT-4 leukemia = tested on: MOLT-4 leukemia

Measured: growth

CCOC(=O)c1c(NCC(=O)Nc2cccc([N+](=O)[O-])c2)sc(C(C)=O)c1C
active: SK-MEL-2 melanoma -15% | EKVX NSCLC 0.605% | UO-31 renal -12.7% | TK-10 renal -22.6% | ACHN renal -13.5% | CAKI-1 renal -30.8% | A498 renal -75.3% | CCRF-CEM leukemia 4.89% | MOLT-4 leukemia 3.1%
inactive: SN12C renal 12.6%

CN1c2ccccc2Sc2cc(/C=N/Nc3ccnc4cc(Cl)ccc34)ccc21
inactive: SK-MEL-2 melanoma 98.3% | EKVX NSCLC 94.2% | SN12C renal 95.7% | UO-31 renal 84% | TK-10 renal 115% | ACHN renal 109% | CAKI-1 renal 103% | A498 renal 131% | CCRF-CEM leukemia 56.2% | MOLT-4 leukemia 82.4%

Cc1[nH]c(C(=O)Nc2ccccc2OCc2cccc(C(=O)NC3CCNC3)c2)c(Cl)c1Cl (stereo not given)
inactive: SK-MEL-2 melanoma 101% | EKVX NSCLC 79.6% | UO-31 renal 84.9% | TK-10 renal 101% | ACHN renal 74.9% | CAKI-1 renal 27.5% | A498 renal 79.7%
active: SN12C renal -33.5% | CCRF-CEM leukemia 6.3% | MOLT-4 leukemia 1.73%

Cn1cc(-c2nnc(N)nc2-c2c[nH]c3ccc(F)cc23)c2cc(Br)ccc21
inactive: SK-MEL-2 melanoma 11.8% | EKVX NSCLC 27.7% | SN12C renal 38.1% | UO-31 renal 41.3% | TK-10 renal 61.5% | ACHN renal 40.6% | CAKI-1 renal 28%
active: A498 renal 3.05% | CCRF-CEM leukemia -4.24% | MOLT-4 leukemia -21.3%

CCCCSC1=C(Cl)CN(c2ccc(Cl)cc2)C1=O
inactive: SK-MEL-2 melanoma 103% | EKVX NSCLC 101% | SN12C renal 104% | UO-31 renal 91.1% | TK-10 renal 140% | ACHN renal 104% | CAKI-1 renal 93.9% | A498 renal 101% | CCRF-CEM leukemia 89.9% | MOLT-4 leukemia 86.2%

O=C1Nc2ccc(F)cc2/C1=C\C(=O)c1ccc(NS(=O)(=O)c2ccccc2)cc1
active: CCRF-CEM leukemia 8.68%
inactive: SK-MEL-2 melanoma 115% | EKVX NSCLC 82.8% | SN12C renal 87.2% | UO-31 renal 70% | TK-10 renal 130% | ACHN renal 74.6% | CAKI-1 renal 72.9% | A498 renal 115% | MOLT-4 leukemia 40.7%

CC1=Cc2ccccc2OC12C=Cc1ccccc1O2 (stereo not given)
inactive: SK-MEL-2 melanoma 115% | EKVX NSCLC 82.2% | SN12C renal 102% | UO-31 renal 69% | TK-10 renal 180% | ACHN renal 88.4% | CAKI-1 renal 78.5% | A498 renal 117% | CCRF-CEM leukemia 105% | MOLT-4 leukemia 99.9%

CCC(=C(c1ccc(OCCN(C)C)cc1)c1ccc(OCCN(C)C)cc1)c1ccc(Cl)cc1
inactive: TK-10 renal 60.2%
active: SK-MEL-2 melanoma -41.8% | EKVX NSCLC 7.78% | SN12C renal -33.2% | UO-31 renal -71.9% | ACHN renal -78.5% | CAKI-1 renal -53.6% | A498 renal -23.3% | CCRF-CEM leukemia -50.8% | MOLT-4 leukemia -50.2%

Clc1ccc2[nH]cc(-c3cncn3CCc3ccc4c(c3)OCO4)c2c1
inactive: SK-MEL-2 melanoma 86.4% | EKVX NSCLC 48% | SN12C renal 77% | UO-31 renal 51.9% | TK-10 renal 96.9% | ACHN renal 78.4% | CAKI-1 renal 35.6% | A498 renal 56.3% | CCRF-CEM leukemia 64.2% | MOLT-4 leukemia 60.4%

COc1ccc([C@H]2C(=O)N(c3cc(OC)c(OC)c(OC)c3)[C@@H]2c2ccc(OC)c(O)c2)cc1
active: SK-MEL-2 melanoma 9.11% | A498 renal -29.9%
inactive: EKVX NSCLC 46.1% | SN12C renal 30.4% | UO-31 renal 26.9% | TK-10 renal 110% | ACHN renal 28.4% | CAKI-1 renal 24.5% | CCRF-CEM leukemia 18.9% | MOLT-4 leukemia 13.4%

FC(F)(F)c1cc(Br)cc(-c2cc(-c3ccc4c(c3)OCCO4)[nH]n2)c1
inactive: SK-MEL-2 melanoma 77.4% | EKVX NSCLC 52.4% | SN12C renal 44.7% | UO-31 renal 51.3% | TK-10 renal 121% | ACHN renal 28.9% | CAKI-1 renal 33.3% | A498 renal 11.6% | CCRF-CEM leukemia 14.9% | MOLT-4 leukemia 22.5%

C/C(=N\NC(=O)Nc1ccccc1)c1nnn(-c2ccc([N+](=O)[O-])cc2)c1C
inactive: SK-MEL-2 melanoma 104% | EKVX NSCLC 103% | SN12C renal 110% | UO-31 renal 72.4% | TK-10 renal 99.7% | ACHN renal 104% | CAKI-1 renal 94.4% | A498 renal 105% | CCRF-CEM leukemia 105% | MOLT-4 leukemia 103%

O=C1[C@H]2Cc3c([nH]c4ccccc34)[C@H](c3ccc(Br)cc3)N2C(=O)CN1C1CCN(CC2CCCCC2)CC1
inactive: SK-MEL-2 melanoma 109% | EKVX NSCLC 83.8% | SN12C renal 73.7% | UO-31 renal 45.3% | TK-10 renal 121% | ACHN renal 80.4% | CAKI-1 renal 52.8% | A498 renal 79.3% | CCRF-CEM leukemia 49.1% | MOLT-4 leukemia 38.5%

C#C[C@]1(O)CC[C@H]2[C@@H]3CC=C4c5sc(Nc6cc(C)cc(C)c6)nc5CC[C@]4(C)[C@H]3CC[C@@]21C
inactive: SK-MEL-2 melanoma 14% | SN12C renal 51.4% | TK-10 renal 62.8% | ACHN renal 34.3% | CAKI-1 renal 11% | CCRF-CEM leukemia 10.7%
active: EKVX NSCLC -3.54% | UO-31 renal 8.23% | A498 renal -3.87% | MOLT-4 leukemia 0.923%

Cn1c(SCC(=O)c2ccco2)nc2ccccc2c1=O
inactive: SK-MEL-2 melanoma 106% | EKVX NSCLC 55.2% | SN12C renal 105% | UO-31 renal 68.7% | TK-10 renal 146% | ACHN renal 101% | CAKI-1 renal 74.7% | A498 renal 144% | CCRF-CEM leukemia 98.8% | MOLT-4 leukemia 96%

Cc1ccc2c(n1)C(=O)C(Cl)=C(Nc1cccc(C)c1C)C2=O
inactive: EKVX NSCLC 31.2% | TK-10 renal 142% | CAKI-1 renal 56.5% | A498 renal 64%
active: SK-MEL-2 melanoma -42% | SN12C renal -73.4% | UO-31 renal -22.8% | ACHN renal -25.5% | CCRF-CEM leukemia 2.35% | MOLT-4 leukemia -10.3%

CCOC(=O)c1c(NC(=O)c2ccc(C(F)(F)F)cc2)sc2c3c(ccc12)OCN(C)C3
inactive: SK-MEL-2 melanoma 72.8% | EKVX NSCLC 79.5% | SN12C renal 48.1% | UO-31 renal 70.9% | A498 renal 89.1%
active: TK-10 renal -15.7% | ACHN renal -14.5% | CAKI-1 renal -23.9% | CCRF-CEM leukemia 2.17% | MOLT-4 leukemia -8.7%

NS(=O)(=O)c1ccc(Nc2nc(N/N=C/c3ccc4c(c3)OCO4)nc(Nc3ccccc3)n2)cc1
inactive: SK-MEL-2 melanoma 55.8% | EKVX NSCLC 73.2% | SN12C renal 54.3% | UO-31 renal 76.8% | TK-10 renal 96.6% | ACHN renal 57.8% | CAKI-1 renal 45.4% | A498 renal 51.1% | CCRF-CEM leukemia 16.3% | MOLT-4 leukemia 11.2%

Cc1csc(/N=C(N)/N=C(\N)c2cccc(C#N)c2)n1
inactive: SK-MEL-2 melanoma 47.8% | EKVX NSCLC 82.8% | SN12C renal 92.3% | UO-31 renal 76.3% | TK-10 renal 168% | ACHN renal 84.9% | CAKI-1 renal 53.9% | A498 renal 69.4% | CCRF-CEM leukemia 82.7% | MOLT-4 leukemia 85.6%

COc1cc(C(C)=C(c2ccc(OCCN(C)C)cc2)c2ccc(OCCN(C)C)cc2)ccc1F
inactive: SK-MEL-2 melanoma 109% | EKVX NSCLC 96.1% | SN12C renal 101% | UO-31 renal 95.5% | TK-10 renal 97.8% | ACHN renal 105% | CAKI-1 renal 101% | A498 renal 108% | CCRF-CEM leukemia 111% | MOLT-4 leukemia 108%

CC/C(=C(/c1ccc(Cl)cc1)c1ccc(OCCN)cc1)c1ccccc1
inactive: SK-MEL-2 melanoma 105% | EKVX NSCLC 102% | SN12C renal 104% | UO-31 renal 78.2% | TK-10 renal 115% | ACHN renal 96.1% | CAKI-1 renal 74.6% | A498 renal 92.9% | CCRF-CEM leukemia 80.5% | MOLT-4 leukemia 84.1%
